# Bioassay records from PubChem.
# This is a sample that favours compounds with a hit; in the whole collection about 3.1% have one here.
# TrxR1 inh: inhibitors of rat thioredoxin reductase 1 | Potency, µM (doses to about 114 µM), inactives show top-dose activity change, negative = inhibition, actives largely listed as inhibitors | recombinant rTrxR1, NADPH fluorescence consumption, selenite substrate | O89049 | actives 1% (n = 390,000); note: % is set by controls: 0 for no effect and ±100 for the full control effect; nearly all actives have a fitted effect of over 65% in size
#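 Rat TrxR1 (90 nM in the dispensed reagent) was pre-reduced with 400 uM NADPH for 5 min at room temperature, then incubated with compound for 15 min. After 400 uM selenite was added, NADPH fluorescence (Ex 340/Em 450 nm) was followed for 8 min.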
# IDH1 R132H inh: blocks human mutant IDH1 R132H enzyme; IDH1-R132H enzyme, NADPH consumption, diaphorase/resazurin fluorescence; Potency, µM (top dose mostly 76.6 µM), for the others: at the highest dose activity change, negative = inhibition, most hits filed as inhibitors; O75874; actives 0.093% (n = 390,000); note: % is set by controls: 0 for no effect and ±100 for the full control effect; nearly all actives have a fitted effect of over 65% in size
#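 IDH1-R132H (0.5 ug/mL dispensed) in pH 7.5 Tris buffer was preincubated 30 min with compound, then given a substrate mix of 0.016 mM NADPH and 2 mM alpha-KG for 80 min at room temperature; remaining NADPH was read by diaphorase/resazurin fluorescence.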
# A549 tox-1: kills or reduces viability of A549 cells in Nrf2 counter-screen. actives 0.16% (n = 390,000). Potency, µM (top dose mostly 46 µM), without a hit: at the highest dose activity change, negative = cytotoxicity, most hits filed as inhibitors. AID 504648. A549 ARE-Fluc cells, CellTiter-Fluor viability, 18-24 h; note: % is set by controls: 0 for no effect and ±100 for the full control effect
#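 Cytotoxicity counterscreen: CellTiter-Fluor fluorescence was measured in A549 ARE_Fluc cells after 18-24 h of compound exposure in a concentration series. The subsequent BugLite luminescent read reports ARE-luciferase activity.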
# Mito fusion act: blocks mitochondrial division or promotes mitochondrial fusion. Potency, µM (doses to about 46.1 µM), inactives show top-dose growth rescue (activation), usual class: activators. S. cerevisiae fusion-defective mutant growth rescue, CellTiterGlo 48 h. actives 0.23% (n = 320,000); note: % of control where 0% means no effect; nearly all actives have a fitted effect of over 45% in size
#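 Yeast fusion mutant, YPEG (non-fermentable carbon), compound, 48 h at 37C non-permissive; CellTiterGlo added, 10 min RT, luminescence read. Rescued growth = division inhibition.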
# TrxR1 substrate: substrates of rat thioredoxin reductase 1; Potency, µM (top dose mostly 114 µM), for inactives: top-dose activity change, negative = substrate turnover; actives 0.01% (n = 390,000); purified TrxR1 substrate turnover, NADPH consumption readout; O89049; note: % is set by controls: 0 for no effect and ±100 for the full control effect; nearly all actives have a fitted effect of over 50% in size
#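 Rat TrxR1, dispensed at 90 nM, was prereduced with 400 uM NADPH (final) for 5 min at ~22 deg C, then incubated with compound 15 min before 400 uM selenite. A first-read NADPH fluorescence drop versus no-compound background flagged substrates.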
# Nrf2 inh: blocks Nrf2 signaling; A549 ARE-Fluc reporter, luciferase luminescence, 18-24 h; Potency, µM (top dose mostly 46 µM), for the others: top-dose activity change, negative = inhibition, hits mostly inhibitors; actives 2.1% (n = 360,000); AID 504444; note: % is set by controls: 0 for no effect and ±100 for the full control effect; nearly all actives have a fitted effect of over 60% in size
#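 Cells were seeded and rested 2 h, then exposed to compounds for 18-24 h. CellTiter-Fluor was read first as a viability measure. BugLite was added 15 min before the final luminescent read of ARE-luciferase activity in A549 cells.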
# FLuc enzyme inh: blocks purified firefly luciferase in Nrf2 counterscreen; shares compounds with Nrf2 inh; purified firefly luciferase, luminescence inhibition; Potency, µM (highest dose often 57.5 µM), for inactives: at the top dose activity change, negative = inhibition, hits mostly inhibitors; actives 4% (n = 1,400); AID 720522; note: % is set by controls: 0 for no effect and ±100 for the full control effect; nearly all actives have a fitted effect of over 65% in size
# Target sequence (P08659 whole entry, looked up): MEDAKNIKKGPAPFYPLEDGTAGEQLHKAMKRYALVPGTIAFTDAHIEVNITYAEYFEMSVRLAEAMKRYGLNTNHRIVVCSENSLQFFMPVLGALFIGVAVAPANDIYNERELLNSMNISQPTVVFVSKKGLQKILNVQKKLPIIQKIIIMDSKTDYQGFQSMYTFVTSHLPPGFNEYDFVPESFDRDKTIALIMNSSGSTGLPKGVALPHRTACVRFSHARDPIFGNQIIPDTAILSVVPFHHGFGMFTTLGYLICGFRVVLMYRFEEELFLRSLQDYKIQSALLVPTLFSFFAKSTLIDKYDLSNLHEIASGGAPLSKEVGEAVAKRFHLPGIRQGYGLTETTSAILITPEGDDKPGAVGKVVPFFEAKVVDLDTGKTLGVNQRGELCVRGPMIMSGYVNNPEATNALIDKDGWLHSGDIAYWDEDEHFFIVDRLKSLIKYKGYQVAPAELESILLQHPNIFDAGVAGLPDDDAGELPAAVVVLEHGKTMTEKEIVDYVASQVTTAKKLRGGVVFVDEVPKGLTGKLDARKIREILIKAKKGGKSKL
# A549 tox-2: A549 cytotoxicity, Nrf2 inhibitor counterscreen | shares compounds with Nrf2 inh | A549 ARE-Fluc cells, cytotoxicity counterscreen | Potency, µM (titrated, usually from 46.1 µM), for the others: at the highest dose activity change, negative = cytotoxicity, usual class: inhibitors | actives 2% (n = 1,400) | AID 720523;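 note: cells exposed to compounds for 18 to 24 hours; % is set by controls: 0 for no effect and ±100 for the full control effect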
# Nrf2 ARE inh: confirmation of Nrf2 inhibitors in A549 ARE reporter cells; shares compounds with Nrf2 inh; A549 ARE-firefly luciferase reporter, luminescence; Potency, µM (doses to about 46.1 µM), for the others: top-dose activity change, negative = inhibition, usual class: inhibitors; actives 74% (n = 1,400); note: % is set by controls: 0 for no effect and ±100 for the full control effect; nearly all actives have a fitted effect of over 65% in size
# Active calls of the source: *; ? = inconclusive; / = not tested or not shown; [ ] = remark or other dose. Calls come from the whole dose curve; as a rule, active = well fitted curve in the direction sought with a large enough effect; inconclusive = small, poorly fitted or top-dose-only effect, or another doubt; inactive = no such curve, though single readings can be large; an effect the other way counts as inactive or inconclusive. Potency is the fitted concentration of half-maximal effect.
SMILES,TrxR1 inh,IDH1 R132H inh,A549 tox-1,Mito fusion act,TrxR1 substrate,Nrf2 inh,FLuc enzyme inh,A549 tox-2,Nrf2 ARE inh
Nc1c(C(=O)Nc2ccc(Cl)c(C(F)(F)F)c2)sc2nc3c(cc12)N1CCC3CC1,5.5%,3.4%,-22.9%,/,39.3%,6.51µM*,-17.4%,?,7.31µM*
N#Cc1cc2c(nc1SCC(=O)Nc1ccc(Cl)c(C(F)(F)F)c1)C1CCN2CC1,15.6%,0.0%,-18.6%,/,7.9%,7.31µM*,-0.6%,-29.8%,7.31µM*
COc1ccc(CC2NCC(O)C2OC(C)=O)cc1 (configuration not stated),25.1µM*,7.9%,?,/,10.1%[57.1 µM],0.461µM*,1.2%,-5.3%,1.46µM*
NC(N)=S,1.7%,31.3%,-5.7%,/,5.6%,2.9%,/,/,/
CN(Cc1ccc(OC(F)F)cc1)C(=O)c1ccccc1Sc1ccccc1C#N,11.9%,-4.2%,-6.0%,/,-6.3%,?,/,/,/
CCOC(=O)c1ncn2c1CN(C)C(=O)c1cc(F)ccc1-2,-1.4%[57.1 µM],17.3%,-8.2%,4.0%,?,2.06µM*,2.8%,-8.0%,7.31µM*
CC(=O)OC[C@]12CCC(C)=C[C@H]1O[C@@H]1[C@H](O)[C@@H](OC(C)=O)[C@@]2(C)[C@]12CO2,-2.8%,2.2%,?,-122.7%,-3.8%,0.0184µM*,-0.5%,-8.8%,2.59µM*
COc1ccc(C)cc1NC(=O)c1cccn(Cc2cccc([N+](=O)[O-])c2)c1=O,13.8%[57.1 µM],9.9%,16.6%,/,6.2%[57.1 µM],/,/,/,/
C[n+]1ccc(-c2ccccc2)c2ccccc21,11.7%[57.1 µM],0.0%,-14.9%,4.3%,87.5%[57.1 µM],1.46µM*,0.1%,-0.8%,/
CC[C@@H](O)C[C@H]1CCC[C@@]2(C[C@@H]3OC(=O)/C=C/[C@@](C)(O)[C@@H](O)[C@H](C)[C@@H](O)[C@H](OC4CCC(N(C)C)C(C)O4)[C@@H](O)[C@](C)(O)CCCCC/C=C/[C@@H]4CC(C)(C)O[C@@]4(O)C[C@H](O2)[C@H]3C)O1 (some centres not stated),3.9%[11.4 µM],4.0%,?,/,7.9%[57.1 µM],0.0058µM*,0.0%,?,0.0073µM*
O=C(c1cc(S(=O)(=O)N2CCCCC2)ccc1F)N1CCC2(CC1)OCCO2,8.2%,-1.0%,2.7%,-0.5%,-0.3%,3.8%,/,/,/
CC(=O)OC1C(O)C(C)OC(OC2C(OC(=O)C3CCC4C(C3)OC3(CC(OC(=O)/C=C/c5ccccc5)C(C)CO3)C43CO3)OC(C)C(O)C2OC(C)=O)C1O (configuration not stated),5.8%[11.4 µM],3.8%,?,/,2.7%[11.4 µM],0.0231µM*,-11.5%,-2.5%,6.51µM*
Cc1o[nH]c(=O)c1CC(N)C(=O)O (configuration not stated),-14.5%[57.1 µM],/,/,13.9%,-4.3%[57.1 µM],/,/,/,/
CC(=O)N1CCCc2cc(S(=O)(=O)N3CCCC(C(=O)Nc4cccc(F)c4)C3)ccc21 (configuration not stated),15.6%,5.9%,-9.5%,-3.1%,0.1%,9.2µM*,3.3%,-1.7%,/
N#Cc1cc2c(nc1SCC(=O)Nc1ccc(C(F)(F)F)cc1)C1CCN2CC1,-1.5%,-17.9%,-10.7%,/,-4.4%,8.2µM*,0.9%,-3.4%,11.6µM*
Cc1cc(C(C#N)c2ccc(Cl)cc2)c(Cl)cc1NC(=O)c1cc(I)cc(I)c1O (configuration not stated),-0.9%,9.8%,?,-31.4%,0.2%,?,/,/,/
COc1ccc(CC(=O)N2CCN(C)CC2)cc1,-2.3%,-4.5%,0.2%,-0.8%,3.7%,-0.1%,/,/,/
COc1cc2nc(CN3CC=C(c4ccccc4)CC3)[nH]c(=O)c2cc1OC,11.0%,9.2%,?,/,7.1%,2.31µM*,-2.8%,?,/
C=CC[C@@H](CC(=O)N(CCO)Cc1ccccc1)C(=O)NC[C@@H](OC(=O)[C@@H](CC=C)CC(=O)OC(C)(C)C)c1ccccc1,1.2%,-0.7%,-26.7%,/,-12.8%,?,/,/,/
COc1ccc(-c2nc(CN3C(=O)CN=C(c4ccccc4)c4cc(Cl)ccc43)c(C)o2)cc1,19.3%,-27.4%,-1.2%,/,5.7%,-10.9%,/,/,/
NC(N)=NCCC[C@H](N)C(=O)O,16.3%[57.1 µM],/,/,5.1%,8.9%[57.1 µM],/,/,/,/
COC(=O)C12OCC34C(CC5C(C)=C(O)C(=O)CC5(C)C3C(O)C1O)OC(=O)C(OC(=O)/C=C(\C)C(C)C)C24 (configuration not stated),18.6%[11.4 µM],8.4%,0.291µM*,/,4.1%[11.4 µM],0.058µM*,0.4%,-11.9%,1.16µM*
CCC(C(=O)Nc1ccccc1F)N1C(=O)CN=C(c2ccccc2)c2ccccc21 (configuration not stated),31.5%,29.2%,-2.9%,/,5.6%,-6.8%,/,/,/
N[C@@H](CCl)C(=O)O,2.9%[57.1 µM],4.2%,0.1%,-11.0%,3.1%[57.1 µM],-9.0%,/,/,/
COc1ccc(CN2CCN(C(=O)Cn3c(=O)oc4cc(Cl)ccc43)CC2)c(OC)c1OC,7.1%,6.7%,?,-1.9%,12.2%,2.91µM*,-1.2%,-8.9%,?
CCC(C)C1NC(=O)C(NC(=O)C(CC(C)C)N(C)C(=O)C2CCCN2C(=O)C(C)O)C(C)OC(=O)C(Cc2ccc(OC)cc2)N(C)C(=O)C2CCCN2C(=O)C(CC(C)C)NC(=O)[C@H](C)C(=O)[C@H](C(C)C)OC(=O)CC1O (some centres not stated),4.5%[11.4 µM],-14.9%,0.0366µM*,/,-6.4%[57.1 µM],0.0073µM*,2.0%,?,0.0103µM*
COc1cccc(CN2CCN(Cc3cccc(F)c3)CC2)c1,5.5%,-5.2%,2.4%,-6.4%,-6.8%,-6.5%,/,/,/
